Our source for the inhibition values is ChEMBL document CHEMBL3433997, “St. Jude Leishmania screening dataset” (2016).

For orientation: inhibition means the change of the read-out against control, counted positive when it falls.

Common to all, as to format: functional
The target in assay [1] is Solute carrier family 2, facilitated glucose transporter member 1 (Homo sapiens) (UniProt P11166). In words: ST_JUDE_LEISH: Cytotoxicity at 2uM final concentration against transgenic Leishmania Mexicana promastigotes LmGLUT1 that are glucose transport deficient and complemented with the human glucose transporter GLUT1. Activity is measured by DNA content using SYBR green in vitro.
Chain of Solute carrier family 2, facilitated glucose transporter member 1 (Homo sapiens) (P11166 whole entry): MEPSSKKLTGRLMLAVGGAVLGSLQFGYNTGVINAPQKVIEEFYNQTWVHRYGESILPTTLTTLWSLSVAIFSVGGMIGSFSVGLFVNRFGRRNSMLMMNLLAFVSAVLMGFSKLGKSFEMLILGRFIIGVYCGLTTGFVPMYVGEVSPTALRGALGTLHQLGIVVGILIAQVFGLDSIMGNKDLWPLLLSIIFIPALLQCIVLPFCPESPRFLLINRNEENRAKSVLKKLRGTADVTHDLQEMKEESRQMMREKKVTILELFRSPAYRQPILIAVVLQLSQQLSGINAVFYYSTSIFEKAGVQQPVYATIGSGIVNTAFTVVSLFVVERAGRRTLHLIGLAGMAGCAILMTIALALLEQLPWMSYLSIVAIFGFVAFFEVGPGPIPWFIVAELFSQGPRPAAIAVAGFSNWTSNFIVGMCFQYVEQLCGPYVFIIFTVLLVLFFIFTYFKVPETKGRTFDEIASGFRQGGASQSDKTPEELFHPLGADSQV

Assay [2] addresses Hexose transporter 1 (Plasmodium falciparum) (UniProt O97467). In words: ST_JUDE_LEISH: Cytotoxicity at 2uM final concentration against transgenic Leishmania Mexicana promastigotes LmPfHT that are glucose transport deficient and complemented with the Plasmodium falciparum hexose transporter. Activity is measured by DNA content using SYBR green in vitro.
Assay [3] concerns the target Glucose transporter (Leishmania mexicana) (UniProt O61059). In words: ST_JUDE_LEISH: Cytotoxicity at 2uM final concentration against transgenic Leishmania Mexicana promastigotes LmGT2 that are glucose transport deficient and complemented with the L. Mexicana glucose transporter 2. Activity is measured by DNA content using SYBR green in vitro.

On to `CCc1cccc(-c2cc(N)n(C)c3nc(N)nc(=O)c2-3)c1`, for which the inhibition in assay [1] was -0.01%; in assay [2], 0.41%; in assay [3], -1.13%.
For `Cn1c(=O)c2cc(C(=O)NCCCN3CCCCCC3)sc2c2ccccc21`, in that order: 2.89%, 4.91% and 5.05%.
As for `Cn1cc(CN2CCCC(COC(c3ccccc3)c3ccccc3)C2)cn1` (centres undefined), the inhibition in assay [1] is 1.48%; in assay [2], 2.93%; in assay [3] it was 2.57%.
In the case of `CCC(C)NS(=O)(=O)c1ccc2nc(Nc3cccc(SC)c3)n(C(C)C(C)C)c2c1` (centres undefined), the inhibition in assay [1] is 3.91%; in assay [2] it was 4.3%; in assay [3] it was 3.8%.
Take `CCC(C)(C)c1ccc(OCC(O)CN2CCCCC2)c(C(C)(C)CC)c1` (centres undefined): the inhibition was 14.6% in assay [1], 15.2% in assay [2] and 13.2% in assay [3].
Regarding `c1cncc(-c2cc(N3CCCCC3)nc(-c3ccncc3)n2)c1`, the inhibition in assay [1] is 8.22%; in assay [2], 6.14%; in assay [3], 4.53%.
As for `Cc1[nH]cnc1CSCCN/C(=N\C#N)NCCCCCCCCN/C(=N/C#N)NCCSCc1nc[nH]c1C`, the inhibition in assay [1] came out at 2.45%; in assay [2], 2.15%; in assay [3], 2.98%.
For `CC(C)C1C(O)=C(c2ccc3ccccc3c2)C(=O)N1Cc1cccc(F)c1` (centres undefined), in that order: 6.97%, 7.53% and 8.55%.
For `Cc1cccc2nc(-c3ccc(-c4ccc(NC(=O)CN5CCN(C)CC5)cc4)cc3)[nH]c12`, the inhibition in assay [1] was determined as 2.26%; in assay [2], 1.8%; in assay [3] it was 4.7%.
As for `Cc1cc(=O)c(-c2ccc(Oc3cccc(OC(F)(F)F)c3)cc2)c(C)[nH]1`, the inhibition in assay [1] was 1.89%; in assay [2] it was 1.17%; in assay [3] it was -1.14%.
Take `CCCCCCN1CCCN(Cc2ccc(C(=O)Nc3ccc(CC)cc3)cc2)CC1`: the inhibition in assay [1] came out at 11.4%; in assay [2], 10.9%; in assay [3] it was 10.6%.
As to `Cc1cc(NCCc2ccccc2)nc(NC(=N)Nc2cccc(Cl)c2)n1`, the inhibition in assay [1] was -0.54%; in assay [2], 1.42%; in assay [3], 0.63%.
As for `CCc1cccc2c(C#N)cn(CC(=O)NCCc3ccccc3)c12`, the inhibition in assay [1] is 6.99%; in assay [2], 9.88%; in assay [3], 9.25%.
